Results taken from PubChem BioAssay (NCI).
Several values for one entry are separate records, joined by “and”; a condition that tells them apart may be missing. Equal values may be shown once. About 83,000 compounds went through this panel and 20% of them were active in at least one assay; those are over-represented in the sample as a whole.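 Note: values are percent growth. 100 is the growth of untreated cells, values between 100 and 0 indicate rising inhibition; between -100 and 0 indicates cell death.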 Unmarked numbers belong to inactive results. Activity calls are given as the source filed them. The calls were made as follows: active = growth percent below 10; inactive = the rest.

What follows are molecules tested on MDA-MB-468 breast (assay: NCI-60 one-dose screen, 48 h (100 = growth as untreated, 0 = no growth, -100 = all killed)). Conditions: 10 µM unless noted.

SMILES	growth
CCC1([N+](=O)[O-])COP(=O)(NCc2cccnc2)OC1 (stereo not given)	104%
CCC(C)(C)[C@H](NC(=O)[C@H]1CCCCN1C)C(=O)N(C)[C@H](C[C@@H](OC(C)=O)c1nc(C(=O)N[C@@H](Cc2ccccc2)C[C@H](C)C(=O)O)cs1)C(C)C	7.54% (active)
CC[C@H](C)[C@H](NC(=O)C12CC(NC)(C1)C2)C(=O)N(C)[C@H](C[C@@H](OC(C)=O)c1nc(C(=O)N[C@@H](Cc2ccccc2)C[C@H](C)C(=O)OC)cs1)C(C)C	-8.32% (active)
O=C(CCCc1ccc(N(CCCl)CCCl)cc1)OCc1ccccc1	87%
CC1(C)N=C(N)N=C(N)N1c1ccc(CCC(=O)Nc2ccc(S(=O)(=O)F)cc2)cc1	46.3%
CCOc1cc(C=C(C#N)C#N)cc(Br)c1O	119%
COC[C@@H]1C[C@@]2(C)[C@@H](CC[C@@H]3[C@@H]2CC[C@@]2(C)[C@H]3CC[C@]2(C)O)CC1=O	99%
CCCCCCCCCCCCCC[P+](CCCCCC)(CCCCCC)CCCCCC	-88.3% (active)
c1cnc2c(c1)ccc1ncccc12	109%
C=CCCCCCCCCC(=O)[O-].C=CCCCCCCCCC(=O)[O-].[Zn+2]	115%
C[C@H](O)CCC(=O)c1ccoc1	98.7%
Cc1c2cc(Cl)c3ccccc3c2c[n+]2ccccc12	-71.5% (active)
CC1=C[C@H]2O[C@@H]3C[C@H]4OC(=O)/C=C\C=C\[C@H]([C@@H](C)O)OCC[C@@H](C)[C@H](O)C(=O)OC[C@@]2(CC1)[C@]4(C)[C@]31CO1	-66.7% (active)
N#CC1C(C#N)C2CCC1C1C2N1c1ccccc1 (stereo not given)	102%
CC1(C)N=C(N)N=C(N)N1c1ccc(CCCCc2ccc(Cl)cc2S(=O)(=O)F)c(Cl)c1	-22.1% (active)
C[C@@]1(CCCCCCCCCc2ccc(O)cc2)C[C@]2(C)OC(=O)C[C@@H]2OO1	64.8%
O=C(N/N=C/c1ccc([N+](=O)[O-])o1)c1cc([N+](=O)[O-])cc([N+](=O)[O-])c1O	92.1%
CC(C)=CCc1c2c(c(O)c3c1O[C@]14C(=C[C@@H]5C[C@H]1C(C)(C)O[C@@]4(C/C=C(/C)C(=O)O)C5=O)C3=O)C=CC(C)(C)O2	-80.8% (active)

SMILES	growth
N/C(=N/N=C/c1ccncc1)N[N+](=O)[O-]	110%
CC(=O)Oc1ccccc1C(=O)NCCC[Se]C#N	19%
O=C(CBr)OCCOC(=O)CBr	32.8%
O=C(Cc1ccccc1)NC(O)C(Cl)(Cl)Cl (stereo not given)	104%
O=C(NCCCN1CC1)Nc1cccc2ccccc12	103% and 90.7%
C[C@]12CC[C@H]3[C@@H](CC=C4c5nc(-c6ccc(Br)cc6)sc5CC[C@@]43C)[C@@H]1CC[C@@H]2O	110%
CCC1CCC(=O)O1 (stereo not given)	99.3% and 109%
C#CC1(O)CCC2(C)C(CCC3C4CCC(=O)C4(C)CCC32)C1 (stereo not given)	86.3%
CCCCNCCc1ccccn1	117%
O=C1CC2(CC3(Cl)C(Cl)=C(Cl)C2(Cl)C3(Cl)Cl)C(=O)O1 (stereo not given)	105%
Cc1cc(N)ccc1N	86.4%
COC(=O)[C@@H](C)C[C@H](Cc1ccccc1)NC(=O)c1csc([C@@H](C[C@H](C(C)C)N(C)C(=O)[C@H](C)NC(=O)[C@H]2CCCCN2C)OC(C)=O)n1	10.1%
COc1ccc(C(c2ccc(OC)cc2)C(Cl)(Cl)Cl)cc1	18%
CCCCN1CCCC[C@@H]1C(=O)N[C@H](C(=O)N(C)[C@H](CCc1nc(C(=O)N[C@@H](Cc2ccccc2)C[C@H](C)C(=O)OC)cs1)C(C)C)[C@@H](C)CC	-1.75% (active)
CC[C@]12C=CCN3CC[C@@]4(c5ccc(OC)cc5N(C)[C@H]4[C@@](O)(C(=O)OC)[C@@H]1OC(=O)CCCC[P+](c1ccccc1)(c1ccccc1)c1ccccc1)[C@@H]32	-63.9% (active)
COC(=O)[C@@H](C)C[C@H](Cc1cn(C)c2ccccc12)NC(=O)c1csc([C@@H](C[C@H](C(C)C)N(C)C(=O)[C@@H](NC(=O)[C@H]2CCCCN2C)C(C)C)OC(C)=O)n1	28.6%
O=C1NC(=O)C(=Cc2ccccc2)C(=O)N1	96.4% and 115%
